Bioassay records: PubChem, Center for Chemical Genomics, University of Michigan
Only a selection was taken, and hits are over-represented in it overall.
Dicer processing = human Dicer pre-microRNA cleavage inhibition; Q9UPY3; cat-ELCCA pre-miR-21 Dicer processing, chemiluminescence; active compounds read high; z-score at 25 µM; hit rate 6% among 47,000; in the data active means z-score above about 3, passing the limit was not always enough;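 further: higher signal means more uncleaved substrate so more Dicer inhibition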
Large screens that a line does not name were inactive.

CC(C)CNC1CC(=O)N(c2ccc(C(C)C)cc2)C1=O (centres undefined)	none
Cc1ccc(NC(=S)C(C#N)C(=O)N2CCC(C)CC2)c(C)c1 (centres undefined)	none
CCOC(=O)NNC(=S)Nc1cccc(C(F)(F)F)c1	none
Cc1ccc(OCc2nc(-c3ccc(Br)cc3)no2)cc1	none
Cc1ccc(C(C)C)c(OCc2nc3ccccc3n2C)c1	none
C=CCN1C(=O)C2(/C(=C(/O)c3ccccc3)C(=O)C(=O)N2CCCN(C)C)c2ccccc21 (centres undefined)	Dicer processing 4
CSc1nc(N)nc(C2COc3ccccc3O2)n1 (centres undefined)	none
CC1CCc2c(sc3nc[nH]c(=O)c23)C1 (centres undefined)	none
O=[N+]([O-])c1cc(F)ccc1/C=C/N1CCCC1	none
O=[N+]([O-])c1cc(C(F)(F)F)ccc1Sc1n[nH]c(-c2cc(Cl)cc(Cl)c2)n1	none
O=C(CN1CC(=O)Oc2ccccc21)Nc1ccc2c(c1)OCO2	none
O=C1CC(c2ccc(F)cc2)Cc2nc(N3CCN(Cc4ccccc4)CC3)ncc21 (centres undefined)	none
COc1ccc(OC)c(C2SCCN2S(=O)(=O)c2ccc(-c3ccccc3)cc2)c1 (centres undefined)	none
CCOc1ccc2c(c1)-c1c(sn(-c3ccc(OC)cc3)c1=S)C(C)(C)N2	Dicer processing 6.7
Cc1ccc(-n2cc3ccccc3c2C#N)nc1	none
Cc1ccc(C(=O)Nc2cnc3sc4ccccc4n3c2=O)cc1	none
Cc1ccc(-c2noc(CNC3CCCCC3)n2)cc1	none
CCOC(=O)c1ccc2nc(C(F)(F)F)nc(N3CC(C)OC(C)C3)c2c1 (centres undefined)	none
CC1=C(C(N)=O)C(c2ccc(Cl)cc2)n2nc(-c3ccc(N(C)C)cc3)nc2N1 (centres undefined)	none
Cc1cc(N/C=C2\C(=O)c3c(sc(C)c3C)N(C)S2(=O)=O)nc(C)n1	Dicer processing 3.6
CN(C(=O)Nc1cccc(C(F)(F)F)c1)C1CCCCC1	none
O=C(Nc1ccc2oc(-c3cccc4ccccc34)nc2c1)c1ccc([N+](=O)[O-])o1	none
CCCCSc1nnc2c(n1)OC(C)=Nc1ccccc1-2	Dicer processing 3.2
CCOC(=O)c1sc2nc(C(F)(F)F)nn2c1C	none
CCCCc1c(O)nc(SCCC(=O)O)[nH]c1=O	none
O=C(NC(=S)Nc1ccccc1Cl)c1ccccc1	none
CCOC(=O)/C(C#N)=C/N1CCCC1c1cccs1 (centres undefined)	none
CC(=O)Cn1nc2n(c1=O)-c1ccccc1SC2	none
CCN(CC)CCn1c(C)nc2ccccc21	none
C=CCSc1nnc2[nH]c(=O)cc(N)n12	Dicer processing 5.2
CCc1c(C)nc2ccc(Br)cc2c1SCCC(=O)O	Dicer processing 3.2
COc1cc(C)nc(N(C#N)C(C)C)n1	none
CC1CCc2c(sc3nnn(CC(=O)N4CCOCC4)c(=O)c23)C1 (centres undefined)	none
COCCN1CN=C(Nc2nc(C)c3ccc(C)cc3n2)NC1	none
COC(=O)C1CCN(C(=O)C2c3ccccc3Oc3ccccc32)CC1	Dicer processing 5
S=c1[nH]nc(SCC2CC2)s1	none
CSc1nc(C=Nc2ccc(Cl)cc2)c(O)n1Cc1ccccc1Cl	Dicer processing 4.7
CC1CCc2c(sc(NC(=O)c3ccco3)c2C(=O)O)C1 (centres undefined)	none
Cc1ccc(/C(C#N)=C2C=C/C(=N\O)C(Cl)=C\2)cc1	none
COc1ccc(N2C(=O)C3C(c4ccccc4)OC4(C(=O)c5ccccc5C4=O)C3C2=O)cc1OC (centres undefined)	none
O=C(NC(=S)Nc1ccccc1Cl)c1cnn2c(C(F)(F)F)cc(C(F)(F)F)nc12	none
Cc1cc(C)c(-n2nnnc2SCC(=O)Nc2ccc(C(F)(F)F)cc2)c(C)c1	none
c1ccc2c(c1)nc1n2CN(Cc2ccc3c(c2)OCO3)CN1	Dicer processing 3.5
CCCCCOC(=O)Cn1nnc2sc3c(c2c1=O)CCC(C)C3 (centres undefined)	Dicer processing 3.5
CCn1c(SCc2c(C)ccc3ccccc23)nc2c1c(=O)n(C)c(=O)n2C	none
Cc1ccccc1S(=O)(=O)Nc1ccc2oc3c(c2c1)CCCC3	Dicer processing 3.9
CCC(C)NC(=O)c1cnn2c1NC(c1ccc(Br)cc1)CC2C(F)(F)F (centres undefined)	none
C1=Cn2nc(/C=C/c3c[nH]c4ccccc34)nc2-c2ccccc2O1	Dicer processing 4.2
CSc1nc2c(c(=O)n1C)C1(CCCCC1)Cc1ccccc1-2	none
CC(C)(C)S(=O)(=O)C/C(N)=N/OC(=O)c1cc(-c2ccc(Cl)cc2)oc1C(F)(F)F	none
Cc1ccc2c(c1)-c1cc(C)nn1C(c1ccccc1F)N2 (centres undefined)	none
O=c1oc(-c2ccc(Br)cc2)nc2scc(-c3cccs3)c12	none
O=C(c1cccc(F)c1)N1CCN(C(=O)c2cc3n(n2)C(C(F)(F)F)CC(c2ccco2)N3)CC1 (centres undefined)	none
O=C(Nc1ccc(OCc2ccccc2)cc1)Nc1ccccc1C(=O)NCC1CC1	none
COC(=O)c1ccc(N2C(=O)CSC2c2ccc(OC)cc2)cc1 (centres undefined)	none
Cc1c2c(=O)n(-c3ccccc3)[nH]c2cc(=O)n1Cc1ccc2c(c1)OCO2	none
O=C(O)c1ccc(-c2ccccc2F)o1	none
CC(C)(O)C#Cc1ccc(C2NCCS2)cc1 (centres undefined)	Dicer processing 259
COc1cccc(C2Nc3ccccc3NC3=C2C(=O)CC(c2cccs2)C3)c1 (centres undefined)	Dicer processing 3.4
Cc1cc2n(n1)C(c1cccs1)Nc1c(C)cccc1-2 (centres undefined)	none
CCc1ccc2oc(-c3cc(N)cc(C)c3O)nc2c1	none
O=C1CCC([N+](=O)[O-])C(c2ccccc2OCc2ccccc2)N1 (centres undefined)	none
CC1=C(C(=O)OC(C)C)C(c2cc(F)cc(F)c2)n2c(nc3ccccc32)N1 (centres undefined)	none
O=C(Nn1c(=S)[nH]c2ccccc2c1=O)c1cccnc1Oc1ccccc1	none
CC(C)(CO)NC(=S)Nc1ccc(F)cc1	none
CC1(C)CC(=O)c2cnc(N3CCN(Cc4ccc5c(c4)OCO5)CC3)nc2C1	none
FC(F)(F)c1nnc(Nc2ccc(Cl)cc2)s1	Dicer processing 7.3
O=C1CCc2ccccc2N1Cc1ccccc1	none
O=c1[nH]c(=O)n([C@H]2C[C@H](O)[C@@H](CO)O2)cc1I	none
CN1C(=O)c2cccc3c(S(=O)(=O)NCCCCCC(=O)O)ccc1c23	none
COc1ccccc1-c1n[nH]c(=S)o1	Dicer processing 3.7
CCOC(=O)C1CCN(S(=O)(=O)c2ccc(CNC(=O)c3ccc(Cl)cc3)s2)CC1	none
COc1ccc(CN(Cc2cccn2C)S(=O)(=O)c2ccc(F)cc2)cc1	none
Fc1c(F)c(Oc2ccccc2)c(F)c(F)c1Oc1ccccc1	none
Cc1cc2nc(NC3=NCN(Cc4cccnc4)CN3)nc(C)c2cc1C	none
